The campaign covered roughly 420,000 compounds. About 64,000 (15%) were called active. About 27% were inconclusive and are not listed. The call rests on the fitted dose curve; in most records, active means well fitted inhibition curve with a large enough effect; inconclusive means small, poorly fitted or top-dose-only effect; inactive means flat fitted curve, though single readings scatter. The list is a sample of the results. Entries that show only a call come without a potency.
Assay: qHTS for Inhibitors of human tyrosyl-DNA phosphodiesterase 1 (TDP1): qHTS in cells in absence of CPT; further: nearly all actives have a fitted effect of over 55% in size
Details: DT40 Tdp1-/- hTDP1 cells, no CPT, ATP luminescence, 48 h; activity change, negative = growth inhibition: at 46.2 µM (top of the series)
How it was run: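 Growth of hTDP1-complemented DT40 Tdp1-knockout cells is measured by ATP luminescence after at least 48 hr compound exposure at 37 °C, with DMSO substituting for the 20 nM CPT used in the parallel screen.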
Potency means the concentration at half of the fitted maximal effect.

| Structure (SMILES) | Potency |
| --- | --- |
| CNC(=O)NCCN1CCCC1=O | inactive |
| Cc1ccc(S(=O)(=O)c2nc(NCCCn3ccnc3)sc2Cl)cc1 | 20.6 µM (active) |
| O=C1NC[C@@H](Cc2ccc(O)cc2)N(CCc2cccc(F)c2)C1=O | inactive |
| COc1ccc(Cc2nnc(SC)[nH]c2=O)cc1 | inactive |
| CCCCC(=O)Nc1nc(C)c(-c2csc(Nc3ccc(Cl)cc3)n2)s1 | 23.1 µM (active) |
| Cc1ccc(S(=O)(=O)CCC(=O)OCC(=O)N(C)Cc2ccccc2)cc1 | inactive |
| CCOC(=O)CCCNC(=O)COC(=O)c1cc(Br)c(Br)s1 | inactive |
| CCOC(=O)C1CCCN(C(=O)c2ccc(N(C)C)cc2)CC1 (configuration not stated) | inactive |
| CCOC(=O)/C(C#N)=C/c1ccc(OCC(=O)Nc2ccccc2)c(OC)c1 | inactive |
| Cc1sc2ncnc(SCC(=O)Nc3ccc(CN4CCCC4)cc3)c2c1C | inactive |
| O=C(COC(=O)/C=C/c1cccc(Cl)c1)NCCc1ccccc1 | inactive |
| CN(Cc1ccccc1)C(=O)c1cc2c(=O)n(C)c3ccccc3c2s1 | inactive |
| COC(=O)[C@H](CC(C)C)NC(=O)N1CCCCC1C (some centres not stated) | inactive |
| COc1cc(Cl)c(NC(=O)C(NS(=O)(=O)c2cccs2)C(C)C)c(OC)c1 (configuration not stated) | inactive |
| Cc1ccc(CCNC(=O)c2ccc(CS(=O)(=O)Cc3cccc(C)c3)o2)cc1 | 18.4 µM (active) |
| c1ccc(Cc2c(-c3ccco3)nc3c4ccccc4ccn23)cc1 | 20.6 µM (active) |
| Cc1cccc(C)c1NC(=O)CN(C)C(=O)CCC(=O)c1ccccc1 | inactive |
| CC(C)(C)c1csc(NC2=NS(=O)(=O)c3ccccc32)n1 | inactive |
| CCCn1c2ccccc2c2cnn(CC(=O)NCCCN3CCCCC3CC)c(=O)c21 (configuration not stated) | inactive |
| Cn1c(CC(=O)Nc2ccc(F)cc2)nnc1SCC(=O)NC1CCCCC1 | inactive |
| CCC(C(=O)OCCN(CC)CC)c1ccccc1 (configuration not stated) | inactive |
| Cc1cc(/C=C2/SC(=O)N(CC(=O)N3CCCC3)C2=O)ccc1N1CCOCC1 | 23.1 µM (active) |
| Cc1ccc(C(=O)O)cc1-c1ccc(/C=C2\SC(=O)N(CC(=O)Nc3ccc4c(c3)OCO4)C2=O)o1 | inactive |

| Structure (SMILES) | Potency |
| --- | --- |
| COC(=O)/C(NC(C)=O)=C(\C)c1ccc(Cl)cc1 | inactive |
| Cc1cccc(NC(=O)c2nnn(-c3cccc(C(F)(F)F)c3)c2N)c1 | inactive |
| COc1ccc(NC(=O)c2sc(N)nc2-c2ccccc2)cc1 | inactive |
| O=C(C1=C(O)C(=O)N(Cc2ccccc2)C1c1cccnc1)c1ccco1 (configuration not stated) | inactive |
| COc1ccc(-c2noc(CN(C)S(=O)(=O)c3ccc(C)cc3)n2)cc1 | 18.4 µM (active) |
| CCCCSCCCNC(=O)C1CCC(CNS(=O)(=O)c2ccc(NC(C)=O)cc2)CC1 (configuration not stated) | inactive |
| Nc1nnnn1/N=C/c1cccs1 | inactive |
| CS(=O)(=O)c1ccc(-c2nnn(CC(=O)Nc3ccc4c(c3)OCCO4)n2)cc1 | inactive |
| S=C(Nc1ccc2c(c1)OCO2)N1CCCC1 | inactive |
| CCC(C)Sc1nc2c(c(=O)[nH]c(=O)n2C)n1CC(O)COc1cccc2ccccc12 (configuration not stated) | 29.1 µM (active) |
| Cc1ccc(S(=O)(=O)NC2CCCCCC2)cc1C(N)=O | inactive |
| CC(=O)Nc1ccc(OCC(O)CN2CCN(c3ccccc3Cl)CC2)cc1 (configuration not stated) | inactive |
| CCOC(=O)N1CCC(N2Cc3cccc(C(=O)Nc4ccc(S(=O)(=O)N(CC)CC)cc4)c3C2=O)CC1 | inactive |
| O=C(CSc1nnc(CNC(=O)c2ccc(F)cc2)o1)Nc1ccc2c(c1)OCO2 | inactive |
| N[C@H](C(=O)O)c1ccc(C(=O)O)c(O)c1 | inactive |
| COC(=O)c1sccc1NC(=O)c1ccc(Cl)cc1 | inactive |
| COc1ccc(C2NC(=O)C(=O)/C2=C(\O)c2ccc(Cl)cc2)cc1OC (configuration not stated) | inactive |
| COC(=O)c1ccc2c(=O)n(CC3CCCO3)c(=S)[nH]c2c1 (configuration not stated) | inactive |
| Cc1ccc(CNC(=O)CCN2C(=O)[C@@H]3Cc4ccccc4CN3C2=O)cc1 | inactive |
| Cc1cc(C)c2c(c1)cc(C)c1nnc(SCC(=O)Nc3cc(C)on3)n12 | 11.6 µM (active) |
| COC(=O)C1NN=C(C(=O)c2ccc(Br)cc2)C1c1cccc(Br)c1 (configuration not stated) | inactive |
| N#C/C(=C(/O)COc1cccc2ccccc12)c1nc2ccccc2[nH]1 | inactive |
| Cc1noc(C)c1C(=O)NCC1COc2ccccc2O1 (configuration not stated) | inactive |

| Structure (SMILES) | Potency |
| --- | --- |
| CC(=O)NCCNC(=O)c1cc(-c2cccc3ccccc23)nc2ccccc12 | inactive |
| CCOc1ccccc1NC(=O)CN1CCN(S(=O)(=O)c2ccc(Br)cc2)CC1 | inactive |
| Cc1ccccc1C(=O)N1CCN(c2ccc(NC(=O)c3cccs3)cc2)CC1 | 16.4 µM (active) |
| O=S(=O)(c1ccc(-c2ccno2)s1)N1CCCCC1 | inactive |
| CCc1ccc(OCC(=O)OC(C)C(=O)NC2CC2)cc1 (configuration not stated) | inactive |
| COc1ccc(O)c(C(=O)c2cnc3onc(C(C)C)c3c2)c1 | inactive |
| O=C(Cc1c[nH]c2ccccc12)N/N=C/c1cccc(F)c1 | 3.66 µM (active) |
| COC(=O)N1CCC[C@@]2(CCN(C(=O)NC(C)C)C2)C1 | inactive |
| Cc1ccc(Cn2c(C)c(C(=O)NCc3ccccc3C(F)(F)F)sc2=O)cc1 | inactive |
| Nc1ccn(C2CC(O)C(CO)O2)c(=O)n1 (configuration not stated) | inactive |
| Cn1c(=O)c2c(nc(NCCc3ccccc3)n2Cc2ccccc2)n(C)c1=O | 4.11 µM (active) |
| O=C(CN1CCN(c2ccccn2)CC1)NCc1cccs1 | inactive |
| COc1ccc(C(C)NC(=O)C2CCCC2)cc1 (configuration not stated) | inactive |
| Cn1sc(=O)c2cc(S(=O)(=O)NC3CC3)ccc21 | 10.3 µM (active) |
| CCOc1ccc(S(=O)(=O)n2ccnc2)c2ccccc12 | inactive |
| COc1ccc(-c2nc3cnc(Oc4ccccc4)nc3n(Cc3cccs3)c2=O)cc1 | inactive |
| CCOC(=O)c1c(NC(=O)c2ccc(S(=O)(=O)N3CCCC(C)C3)cc2)sc2c1CCN(C(C)C)C2 (configuration not stated) | 10.3 µM (active) |
| CCOc1c(CNCc2ccc(C(=O)O)cc2)cccc1OC | inactive |
| O=C1N/C(=N\N=C\c2ccco2)SC1Cc1ccc(F)cc1 (configuration not stated) | inactive |
| COC(=O)c1cc(C(=O)NC(C)C2CC3CCC2C3)cc([N+](=O)[O-])c1 (configuration not stated) | 20.6 µM (active) |
| COc1ccccc1C(=O)Nc1ccc(OCc2nnc3c4ccccc4c(C)nn23)cc1 | 13 µM (active) |

— PubChem BioAssay AID686978 (National Center for Advancing Translational Sciences (NCATS), 2013)
